From PubChem
An excerpt weighted towards active compounds, which were near 5.3% of everything screened.
Six1-Eya2 blk – inhibitors of human Six1/Eya2 interaction; AlphaScreen GST-Six1/His-Eya2 binding, biochemical; stronger effect = lower value; activity change, % (test concentration not listed); 360,000 tested, 0.56% active; AID 651725; in the data active means activity change below about -65%; inconclusive means mostly about -30% to -63%
Target sequence (O00167 whole entry, looked up): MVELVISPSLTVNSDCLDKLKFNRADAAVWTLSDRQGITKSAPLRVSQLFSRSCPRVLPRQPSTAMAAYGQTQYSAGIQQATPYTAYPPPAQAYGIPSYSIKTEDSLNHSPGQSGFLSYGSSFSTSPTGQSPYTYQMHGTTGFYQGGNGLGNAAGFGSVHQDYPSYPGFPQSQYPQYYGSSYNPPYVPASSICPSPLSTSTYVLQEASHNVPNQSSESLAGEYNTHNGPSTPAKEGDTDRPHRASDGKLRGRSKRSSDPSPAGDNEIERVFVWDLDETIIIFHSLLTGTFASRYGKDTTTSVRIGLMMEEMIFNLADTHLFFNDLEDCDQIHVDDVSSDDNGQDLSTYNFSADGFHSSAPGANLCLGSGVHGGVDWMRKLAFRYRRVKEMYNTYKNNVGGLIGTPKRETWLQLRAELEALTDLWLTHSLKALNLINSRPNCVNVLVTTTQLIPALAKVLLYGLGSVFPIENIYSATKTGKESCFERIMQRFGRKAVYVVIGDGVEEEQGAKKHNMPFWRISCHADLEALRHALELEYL
Target sequence (Q15475 whole entry, looked up): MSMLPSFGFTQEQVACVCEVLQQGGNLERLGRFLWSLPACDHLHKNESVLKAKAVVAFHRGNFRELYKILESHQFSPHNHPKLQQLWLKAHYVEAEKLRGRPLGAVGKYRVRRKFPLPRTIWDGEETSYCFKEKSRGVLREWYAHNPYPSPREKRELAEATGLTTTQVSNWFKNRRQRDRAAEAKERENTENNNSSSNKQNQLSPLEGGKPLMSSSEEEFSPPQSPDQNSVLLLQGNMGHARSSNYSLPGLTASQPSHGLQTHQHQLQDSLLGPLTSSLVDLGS
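Homogeneous AlphaScreen proximity assay pairing GST-Six1 with His-tagged Eya2 (added as 5X mix: 250 nM and 500 nM) in 50 mM Tris pH 8.0, 300 mM NaCl, 1 mM TCEP. Glutathione donor and nickel acceptor beads; 1 h, 37 °C, dark.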
BAZ2B inh – BAZ2B (human) inhibition; 360,000 tested, 4.4% active; Potency, µM (titrated, usually from 114 µM), hits mostly inhibitors; Q9UIF8; AlphaScreen BAZ2B-H3K14Ac peptide displacement; further: nearly all actives have a fitted effect of over 60% in size
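AlphaScreen displacement: compounds (up to 110uM) incubated 30 min at room temperature with a preformed 50 nM BAZ2B/50 nM biotinylated H3K14Ac peptide complex in PBS pH 7.4 with Tween-20. Donor and acceptor beads at 10 ug/mL final added, 20 min light-protected before reading.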
HP1b chromo inh – inhibitors of HP1-beta chromodomain binding to methylated histone tails | P83916 | AlphaScreen HP1-beta / biotin-H3K9me3 peptide binding | Potency, µM (top dose mostly 114 µM), most hits filed as inhibitors | 390,000 tested, 0.56% active; further: nearly all actives have a fitted effect of over 70% in size
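AlphaScreen: HP1-beta (50 nM) preformed 30 min with biotin-H3(1-18)K9me3 peptide (50 nM) in PBS pH 7.4, 0.01% Tween-20. Compound added for 30 min at RT, then streptavidin donor/nickel chelate acceptor beads (10 ug/mL) for 30 min.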
TDP1 inh – inhibitors of human tyrosyl-DNA phosphodiesterase TDP1; Potency, µM (series often up to 130 µM), hits mostly inhibitors; 350,000 tested, 0.28% active; recombinant TDP1, AlphaScreen DNA substrate cleavage; further: nearly all actives have a fitted effect of over 40% in size
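Enzyme-compound mixtures sat 15 min at room temperature, followed by a 5 min reaction with 15 nM final substrate and 10 min with AlphaScreen beads. Recombinant human Tdp1 was used at 1 nM final.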
JMJD2A Tudor inh – inhibitors of human JMJD2A Tudor domain; Potency, µM (highest dose often 114 µM), most hits filed as inhibitors; AlphaScreen JMJD2A-Tudor / H3K4me3 peptide binding; 390,000 tested, 4.4% active; O75164; AID 504339; further: nearly all actives have a fitted effect of over 50% in size
CtBP-E1A inh – inhibitors of CtBP/E1A interaction; AlphaScreen GST-E1A/His-CtBP binding, 1536-well; stronger effect = lower value; activity change, % (test concentration not listed); 340,000 tested, 0.49% active; AID 651724; in the data active means activity change below about -65%; inconclusive means mostly about -30% to -63%
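Protein mix (5X: 125 nM each GST-E1A, His-CtBP) was incubated with pinned compound 2 h at 37 deg C in dark, in 50 mM Tris pH 8.0 buffer with 300 mM NaCl. Glutathione donor and nickel acceptor beads followed; AlphaScreen signal read after 1 h.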
A number is an active result; – = inactive; ? = inconclusive; · = no result given; [ ] = another dose, or the depositor's remark. Unless noted, the call rests on the fitted dose curve; in most records, active means well fitted inhibition curve with a large enough effect; inconclusive means small, poorly fitted or top-dose-only effect; inactive means no such curve, though single readings can be large or run the other way.

SMILES	Six1-Eya2 blk	BAZ2B inh	HP1b chromo inh	TDP1 inh	JMJD2A Tudor inh	CtBP-E1A inh
CC12C(=O)N(c3nccs3)C(=O)C1C1C=CC2C1 (stereo unspecified)	–	–	–	22µM	–	–
Cc1cc(C)c2c(CC(=O)Nc3cc(C(F)(F)F)ccc3Cl)coc2c1	·	–	–	–	–	·
O=C(CSc1nc(-c2ccccc2)nc2ccc(F)cc12)Nc1cccc(C(=O)O)c1	–	79.4µM	–	79.4µM	?	–
CCCOc1ccc(-c2nonc2NC(=O)c2ccco2)cc1OCCC	·	–	–	–	–	·
Cc1nn(-c2ccc(F)cc2)c(-n2cccc2)c1C(=O)NCCCN1CCN(c2cccc(Cl)c2)CC1	·	?	–	–	?	·
N/C(=N\N=C\c1ccc(O)c(O)c1)c1nonc1N	–	45µM	–	–	–	–
Fc1ccc(Nc2c(-c3ccco3)nc3ccccn23)cc1	–	44.7µM	–	–	?	–
Cc1ccc(-c2cc(C(=O)N3CCN(S(=O)(=O)c4ccc(Br)s4)CC3)[nH]n2)c(C)c1	·	–	–	–	–	·
Oc1ccc(Nc2nc(-c3ccc4ccccc4c3)cs2)cc1	·	?	·	–	·	·
Cc1ccc(S(=O)(=O)N2CCN(Cc3cccc(F)c3)CC2)cc1	–	·	?	·	3.2µM	–
O=C(CN1CC(=O)Oc2ccccc21)NCc1ccco1	-71.8	44.7µM	–	–	–[11.4 µM]	?
Cc1nn(C)c2ncc(C(=O)c3ccccc3O)cc12	–	–	–	–	–	–
Cc1ccc(CNCc2ccccc2Cl)s1	·	–	–	–	–	·
COc1ccc(/C=N/N=C2/NC(=O)C(CC(=O)O)S2)cc1OCc1ccc(Cl)cc1 (stereo unspecified)	–	?	–	–	?	–
COCCNC(=S)N/N=C(\C)c1ccccc1F	–	–	?	–	–	–
O=c1[nH]c(/C=C/c2ccccc2F)nc2ccccc12	–	–	–	45µM	–	·
COCc1cc(C)nc2sc3c(c12)NC(c1ccccc1C(=O)O)N(c1cccc(C(F)(F)F)c1)C3=O (stereo unspecified)	·	–	–	–	–	·
O=C(N/N=C/c1cc(Br)ccc1O)c1ccccc1Cl	-88	?	–	–	?	-79
NC(=S)NN=C1c2cc(Cl)ccc2-c2c1cc(Cl)cc2[N+](=O)[O-]	–	·	–	·	?	–
C/C(=C\CO)CCO	·	·	·	–	·	·
COc1ccc(OC)c(NC(=O)N2CCC(CN3CCCCC3)CC2)c1	·	–	–	–	–	·
Cc1ccc(NC(=O)CSc2nc(=O)n(CCN3CCOCC3)c3c2CCC3)cc1Cl	·	–	–	–	–	·
CCN(CC)c1ncnc2c1cnn2-c1cc(Cl)ccc1C	·	–	–	–	–	·
Cc1ccc(C)c(NC(=O)CSc2nc(=O)n(CCN(C)C)c3c2CCC3)c1	·	–	–	–	–	·
CN(c1ccc(C(=O)Nc2ccccc2C(=O)N2CCOCC2)cc1)S(C)(=O)=O	–	–	–	–	–	–
SMILES	Six1-Eya2 blk	BAZ2B inh	HP1b chromo inh	TDP1 inh	JMJD2A Tudor inh	CtBP-E1A inh
O=C(CNC(=O)c1ccc(Cl)cc1)NCCCn1ccnc1	–	79µM	–	–	–	–
COc1ccc2c(c1)Sc1ccccc1N2	?	20µM	28µM	–	40µM	?
C/C(=N\NC(=O)C1COc2ccccc2O1)c1ccccn1 (stereo unspecified)	-90.9	25.1µM	–	–	50.1µM	-86.3
O=C(CN1c2cccc3cccc(c23)S1(=O)=O)NCc1ccc(F)cc1	–	·	–	–	–	–
O=C(c1ccc(N2CCOCC2)c([N+](=O)[O-])c1)N1CCN(c2ccccc2)CC1	–	·	–	·	–	–
COc1cccc(/C=N/NC(=O)C(C)n2nnc3ccccc32)c1 (stereo unspecified)	–	–	–	–	45µM	–
CCCCC(=O)NC(c1ccc(OC)c(OC)c1)c1c(O)ccc2ccccc12 (stereo unspecified)	–	–	–	–	?	–
CC(=O)c1c(C)[nH]c(C(=O)OCC(=O)c2ccc(C)s2)c1C	–	56µM	–	–	–	–
CN(C)CCOc1ccc2ccccc2c1	–	45µM	?	–	10µM	–
O=C1NCCN(Cc2ccc(F)cc2)C1=O	·	–	–	–	–	·
S=c1[nH]ncn1/N=C/c1cccs1	–	–	–	?	4.5µM	–
CCOc1cc(/C=C2\C(=O)ON=C2c2ccccc2)cc(Br)c1O	–	28µM	?	·	25µM	–
O=C(NCC1CCCO1)c1ccc2c(=O)n(CC3CCCO3)c(=S)[nH]c2c1 (stereo unspecified)	–	?	–	–	7.9µM	–
Cc1ccc(NC(=O)CN2CCOCC2)cc1S(=O)(=O)N1CCCCC1	–	·	–	–	–	–
O=C(O)c1cc(N2C(=O)C=CC2=O)cc(N2C(=O)C=CC2=O)c1	-74.1	·	5.62µM	·	2.24µM	–
CCN(CC)c1ccc2nc3ccccc3[n+](CC)c2c1	-67	40µM	?	–	?	-75
Cn1nc(C(=O)N2CCN(c3ccc(F)cc3)CC2)c2c1-c1ccccc1SC2	·	–	–	–	?	·
O=C1c2cc(Br)ccc2N(Cc2ccc(Br)cc2)S(=O)(=O)C1c1cc(Cl)c(Cl)cc1[N+](=O)[O-] (stereo unspecified)	–	·	?	–	35µM	–
Cc1cccc(-c2noc(CNC(=O)c3ccccc3Br)n2)c1	·	–	–	–	–	·
COc1ccc(S(=O)(=O)N2CCC(N3CCN(Cc4ccccc4)C(=O)C3=O)CC2)cc1	·	–	–	–	79µM	·
CCOC(=O)c1[nH]c(=O)[nH]c1CSc1ccccn1	–	–	–	–	–	–
O=S(=O)(NCC(c1ccco1)S(=O)(=O)c1cccs1)c1ccc(F)c(C(F)(F)F)c1 (stereo unspecified)	·	–	–	–	–	·
COc1ccc2c(c1)O[C@@H](c1cccc(C(F)(F)F)c1)[C@H](OC(=O)NS(=O)(=O)c1ccc(F)cc1)C2=O	·	·	·	–	·	·
CCCN(CCC)CCNC(=O)Cn1cnc2sc(C)c(S(=O)(=O)N3CCN(c4ccccc4OC)CC3)c2c1=O	·	–	–	–	–	·
CCCN1C(=O)/C(=C/C=C2\N(CC)c3ccccc3C2(C)C)SC1=S	–	1.8µM	10µM	–	11µM	–
CN(C)c1ccc(/C=C/c2ccc3c4ccccc4ccc3[n+]2-c2ccccc2)cc1	?	7.94µM	11.2µM	–	8.91µM	–
Cc1ccc(NC(=S)NCc2ccc3c(c2)cc(C)n3C)c(C)c1	?	?	?	–	22.4µM	·
CN(C)c1ccc(N=Nc2cccc3ccoc23)cc1	-65.1	5.62µM	17.8µM	–	25.1µM	·
COc1ccc(NC(=O)CSc2nc(-c3ccco3)nc3cc(=O)[nH]n23)cc1	·	79µM	–	·	–	·
